Compound activity (PubChem BioAssay)
The list is not random: actives were taken first. Their share in the collection is about 2.2%.
Rce1 inhib: yeast Ras-converting enzyme inhibition; Q03530; yeast membranes, quenched prenylated peptide cleavage fluorescence; calls only; actives 0.27% (n = 290,000); AID 2563;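 active means fall in fluorescence gain of 50% or more versus controls, with final raw signal at or below 3038400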;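 further: plate controls were neutral control wells for no effect and wells lacking membranes for full effect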
PfM18AAP inh: blocks P. falciparum M18 aspartyl aminopeptidase; AID 1822; actives 1.2% (n = 290,000); inhibition, % at 7.35 µM; recombinant PfM18AAP, H-Glu-NHMec fluorogenic cleavage;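 active means inhibition above the campaign mean inhibition over all tested compounds plus 3 SD, cut at about 28% in these data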;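 further: 0% = plate median of test compound wells and 100% = 2 mM ZnCl2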
GC-A act: GC-A (human) enzyme activation; activation, % at 10 µM; P16066; HEK293 GC-A cells, cGMP TR-FRET, EC30 ANP; 0% at EC30 ANP, 100% saturating ANP; AID 1671463; actives 0.14% (n = 370,000); in the data active means activation above about 40%
GC-B act: GC-B (human) receptor activation | actives 0.11% (n = 370,000) | HEK293-GC-B cells, CNP EC30, cGMP TR-FRET; 0% at EC30 CNP, 100% saturating CNP | activation, % at 10 µM | P20594;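 active means activation at 10 µM reaching about 35% in either raw or pattern-adjusted values, limit read from the data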
PLCg1 inh: inhibitors of human phospholipase C gamma1; actives 0.84% (n = 370,000); inhibition, % at 12.2 µM; purified PLC-gamma1, fluorogenic substrate, fluorescence; in the data active means inhibition above about 9.5%
PLC-beta3 inh: blocks human PLC-beta3 enzyme activity | Q01970 | Purified PLC-beta3, fluorogenic substrate, fluorescence | inhibition, % at 12.2 µM | actives 0.18% (n = 370,000);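 further: 0% = median of compound wells on plate and 100% = full blocker control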
PLCgamma1 ctr: PLC-gamma1 inhibition, counter-screen for PLC-beta3 hits; shares compounds with PLCg1 inh; purified PLC-gamma1, fluorogenic substrate, fluorescence; inhibition, % at 12.3 µM; actives 3.1% (n = 3,300); in the data active means inhibition above about 9.5%
PLCbeta3 conf: human PLC-beta3 inhibition, confirmation; shares compounds with PLCg1 inh; purified PLC-beta3, fluorogenic substrate fluorescence; inhibition, % at 12.3 µM; actives 1% (n = 3,300)
An asterisk follows results filed as active. Unless noted, no stated cut-off is given here; in the data, active means inhibition above about 11%; inactive means the rest.

What do the screens show for `C=CCNC(=S)N/N=C/c1ccc(OCc2ccccc2Cl)cc1`?
Rce1 inhib: inactive; PfM18AAP inh: -3.8; GC-A act: -9.8; GC-B act: 2.5; PLCg1 inh: 10.0*; PLC-beta3 inh: -0.8; PLCgamma1 ctr: -5.4; PLCbeta3 conf: -9.1

What do the screens show for `N#C/C(=C\c1ccc(OCc2ccc(F)cc2)cc1)C(=O)Nc1cccc(C(=O)O)c1`?
Rce1 inhib: inactive; PfM18AAP inh: -0.5; GC-A act: -6.8; GC-B act: -8.4; PLCg1 inh: 10.2*; PLC-beta3 inh: 8.2; PLCgamma1 ctr: -7.8; PLCbeta3 conf: -11.7

How did CC1(C)CC(=O)C=C(c2ccc(OC(F)(F)F)cc2)C1 do in these assays?
GC-A act: 2.4; GC-B act: -2.7; PLCg1 inh: -4.0; PLC-beta3 inh: 1.5

What do the screens show for `C#CCCCN([C@@H](CC(C)C)C(=O)OC)S(=O)(=O)c1ccccc1Br`?
GC-A act: -4.5; GC-B act: -3.1; PLCg1 inh: -1.4; PLC-beta3 inh: -0.1

What do the screens show for `COc1ccc(S(=O)(=O)NCCCN2CCCC2=O)cc1OC`?
Rce1 inhib: inactive; PfM18AAP inh: 5.0; GC-A act: -0.1; GC-B act: 3.7; PLCg1 inh: 10.0*; PLC-beta3 inh: -2.3; PLCgamma1 ctr: -1.3; PLCbeta3 conf: 2.4

How did Cc1nc2ccc(NC(=O)c3cc(Cl)ccc3F)cc2c(=O)[nH]1 do in these assays?
GC-A act: 1.8; GC-B act: -8.9; PLCg1 inh: -7.1; PLC-beta3 inh: -4.8

Results for Cc1cccc(C(=O)O/N=C(\N)Cc2ccc([N+](=O)[O-])cc2)c1 ?
Rce1 inhib: inactive; PfM18AAP inh: 1.0; GC-A act: 2.6; GC-B act: -5.4; PLCg1 inh: 0.1; PLC-beta3 inh: 3.7

What do the screens show for `CC(C)(N[C@@H](Cc1ccccc1)C(=O)NCCCc1ccccc1)C(=O)NCc1ccccc1`?
GC-A act: -2.3; GC-B act: -6.1; PLCg1 inh: -2.8; PLC-beta3 inh: -2.7

What do the screens show for `CNC(=O)CN1C(=O)CSc2ncccc21`?
Rce1 inhib: inactive; PfM18AAP inh: -1.7; GC-A act: 3.4; GC-B act: -7.4; PLCg1 inh: 3.7; PLC-beta3 inh: 14.1*; PLCgamma1 ctr: 1.7; PLCbeta3 conf: 1.8

Results for CC(=O)NCC(=O)OCN1C(=O)c2ccccc2C1=O ?
Rce1 inhib: inactive; PfM18AAP inh: 3.4; GC-A act: -2.0; GC-B act: -3.1; PLCg1 inh: 10.4*; PLC-beta3 inh: 6.0; PLCgamma1 ctr: -5.0; PLCbeta3 conf: 0.0

Results for COc1cc(C(=O)NC2CCCCN(Cc3cccc(C(F)(F)F)c3)C2=O)cc(OC)c1OC (stereo not drawn) ?
GC-A act: -0.1; GC-B act: 0.8; PLCg1 inh: -2.4; PLC-beta3 inh: 4.2

How did O=C(C(=O)N1CCC(CNS(=O)(=O)c2ccc(C(F)(F)F)cc2)CC1)c1cccs1 do in these assays?
GC-A act: 2.5; GC-B act: 3.1; PLCg1 inh: 1.9; PLC-beta3 inh: -1.4

How did Cc1cccc(OCC(=O)NS(=O)(=O)c2ccc(Br)cc2)c1 do in these assays?
Rce1 inhib: inactive; PfM18AAP inh: 4.0; GC-A act: -0.5; GC-B act: 0.3; PLCg1 inh: -0.2; PLC-beta3 inh: -11.4

What do the screens show for `CCN(CC)c1ccc(NC(=O)CSc2nc3ccccc3c(=O)n2-c2ccc(C)cc2)cc1`?
GC-A act: -1.4; GC-B act: 7.3; PLCg1 inh: 11.8*; PLC-beta3 inh: 8.5; PLCgamma1 ctr: -6.6; PLCbeta3 conf: -3.9
